This excerpt belongs to a sample that is enriched for hits.
BL2 CD40 inh – CD40 pathway inhibition in BL2 cells; BL2 NF-kB luciferase reporter, CD40L-induced, 4 h; inhibition, % at 10 µM; 83,000 tested, 0.94% active; AID 1053188;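 active = mean inhibition of at least 50% with a set share of replicates also reaching that level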
Hits are given with their value; . = inactive; [ ] = dose if it differs, or a comment.

SMILES | BL2 CD40 inh
O=C(CC(=O)c1ccccc1)c1ccccc1 | .
O=C(C1CCOCC1)N1CC(=O)N2[C@H](CO)[C@@H](c3ccc(C#CCc4ccccc4)cc3)[C@@H]2C1 | .
O=C(CN1CCOCC1)NCC[C@H]1CC[C@H](NC(=O)Nc2ccccc2)[C@H](CO)O1 | .
C[C@@H]1CN([C@H](C)CO)C(=O)c2cccc(NS(=O)(=O)c3ccc(Cl)cc3)c2O[C@H]1CN(C)Cc1ccc(C(=O)Nc2ccccc2N)cc1 | .
C[C@H](CO)N1C[C@H](C)[C@H](CN(C)S(=O)(=O)c2ccccc2)OCc2ccccc2-c2c(n(C)c3ccccc23)C1=O | .
CCCNC(=O)[C@@H]1[C@@H](CO)[C@@H]2Cn3c(cccc3=O)[C@@H]2N1C(=O)C1CCCC1 | .
COc1ccc(-c2cnc3c(c2)C(=O)N([C@H](C)CO)C[C@@H](C)[C@@H](CN(C)C(=O)Nc2c(C)noc2C)O3)cc1 | 65[25 µM]
COc1cccc(/C=N/NC(=O)N/N=C/c2cccc(OC)c2O)c1O | .
C[C@@H]1CN([C@@H](C)CO)C(=O)c2cccc(NC(=O)Nc3ccc(F)cc3)c2O[C@@H]1CN(C)S(=O)(=O)c1ccc(Cl)cc1 | .
CCCNC(=O)N1[C@H](CO)[C@H](c2ccc(-c3cccnc3)cc2)[C@@H]1C#N | .
C[C@H]1CN([C@@H](C)CO)C(=O)c2c(c3ccccc3n2C)-c2ccccc2CO[C@@H]1CN(C)S(=O)(=O)c1ccc([N+](=O)[O-])cc1 | 50[25 µM]
N#C[C@@H]1[C@H](c2ccc(C#Cc3ccccc3F)cc2)[C@H](CO)N1C(=O)C1CC1 | .
N#C[C@@H]1[C@H](c2ccc(C#Cc3ccccc3F)cc2)[C@@H](CO)N1C(=O)C1CC1 | 86[25 µM]
CCCNC(=O)N1[C@H](C#N)[C@@H](c2ccc(-c3ccccc3F)cc2)[C@@H]1CO | .
O=S(=O)(c1ccccc1F)N1C[C@@H]2[C@H](c3ccccc31)[C@H](CO)N2Cc1ccc2c(c1)OCO2 | .
CN(C)C(=O)C[C@@H]1CC[C@@H]2[C@@H](COc3ccc(NC(=O)C4CCC4)cc3C(=O)N2C)O1 | .
N#C[C@H]1[C@@H](c2ccccc2-c2ccccc2)[C@H](CO)N1C(=O)NC1CCCCC1 | .
COCC(=O)N(C[C@@H]1[C@@H](c2ccccc2)[C@H](CO)N1C(=O)NC(C)C)C(C)C | .
COc1ccccc1CN1[C@H](CO)[C@H]2c3ccccc3N(C(=O)c3ccc(F)cc3)C[C@H]21 | .
N#Cc1cccc(-c2ccc(C3[C@H]4CNC[C@@H]3N4C(=O)Nc3ccc(F)cc3)cc2)c1 (some centres not stated) | .
O=C1C(Br)=C(c2ccccc2)C(c2ccccc2)=C1c1ccccc1 | 82
C[C@H](O)C#Cc1cnc2c(c1)C(=O)N([C@H](C)CO)C[C@@H](C)[C@H](CN(C)Cc1cccc(C(=O)O)c1)O2 | .
CO[C@H]1CN(C)C(=O)c2cc(NS(=O)(=O)c3c(C)noc3C)ccc2OC[C@H](C)NC[C@H]1C | .
O=C(COc1ccccc1)c1ccccc1 | .
O=C(CN1C(=O)c2ccccc2S1(=O)=O)Nc1ncc(Cl)cc1Cl | 56
SMILES | BL2 CD40 inh
Cc1ccc(-c2cnc3c(c2)C(=O)N([C@H](C)CO)C[C@H](C)[C@H](CN(C)C(=O)CN(C)C)O3)cc1 | .
O=C(Nc1ccc(S(=O)(=O)N2CCCC2)cc1)c1cnccn1 | .
O=[N+]([O-])c1ccc(CS(=O)c2ccccc2)cc1 (configuration not stated) | .
COc1ccc2c3c([nH]c2c1)[C@@H](CO)N(Cc1ccccc1)CC31CN(C(=O)c2ccccn2)C1 | .
O=C1NC2c3c(I)sc(I)c3C(=O)C2O1 (configuration not stated) | 101
CCS(=O)(=O)N1[C@H](CO)[C@H](c2ccc(C#Cc3ccccc3F)cc2)[C@@H]1C#N | .
O=C(CCN1CCCCC1)NCC[C@H]1CC[C@H](NC(=O)C2CCCCC2)[C@H](CO)O1 | .
CCCc1cn(CC[C@@H]2CC[C@H](NC(=O)Cc3cccnc3)[C@@H](CO)O2)nn1 | .
CCOC(=O)c1cc2c(ccn2C)n1Cc1ccc(C#N)cc1 | 55
COc1ccc2c3c(n(C)c2c1)[C@H](CO)N(Cc1ccncc1)CC31CN(C(=O)Nc2cccc(F)c2)C1 | .
Cn1c(SCc2nc3ccccc3n2CCO)nc2ccccc21 | .
C[C@@H]1CN([C@H](C)CO)C(=O)c2cccc(NC(=O)CCCCCC(=O)Nc3ccccc3N)c2O[C@@H]1CN(C)S(=O)(=O)c1cn(C)cn1 | .
Cn1cccc1C(=O)OCC(=O)Nc1ccc2c(c1)OCCO2 | 55
COc1ccc(-c2ccc3n(c2=O)C[C@@H]2[C@@H](CO)[C@H](C(=O)NCCN4CCCCC4)N(C)[C@H]32)cc1 | .
CN(C)CC(=O)Nc1ccc2c(c1)[C@@H]1C[C@H](CC(=O)N3CCCCC3)O[C@@H](CO)[C@@H]1O2 | .
CC(C)(C)n1ncc2c(=O)n(CC(=O)OCc3ccccc3)cnc21 | 98
COc1ccc(S(=O)(=O)N(C)C[C@@H]2Oc3ccc(NC(=O)Nc4ccc(C(F)(F)F)cc4)cc3C(=O)N([C@@H](C)CO)C[C@@H]2C)cc1 | 77[25 µM]
O=C(Nc1ccccc1)c1ccc(-c2ccc([N+](=O)[O-])cc2)o1 | .
O=C(CN1CCN(Cc2ccccc2)C1=O)NCc1cccs1 | .
Cc1nnc(NC(=O)c2cc3ccccc3o2)s1 | .
CC(=O)c1cc(-c2ccccc2)n(CCC(=O)NC2CCCCCCC2)c1C | .
COc1ccc(S(=O)(=O)N(C)C[C@H]2OCCCC[C@@H](C)Oc3ccc(NC(=O)Nc4ccc(F)cc4)cc3C(=O)N([C@H](C)CO)C[C@@H]2C)cc1 | .
CN1C(=O)c2cc(NC(=O)c3ccc(F)cc3)ccc2OC[C@H]2O[C@@H](CC(=O)NCC3CCCCC3)CC[C@H]21 | .
O=C(C[C@H]1C[C@@H]2c3cc(NC(=O)NC4CCCC4)ccc3O[C@@H]2[C@@H](CO)O1)NCc1ccccn1 | .
C[C@@H]1CN([C@H](C)CO)C(=O)c2c(c3ccccc3n2C)-c2ccccc2CO[C@H]1CN(C)S(=O)(=O)c1ccc(C(F)(F)F)cc1 | .
SMILES | BL2 CD40 inh
CC[N+]1(C)CCC(O)(c2ccc(OC)cc2)C(C(=O)c2ccc(OC)cc2)C1 (configuration not stated) | 97
COc1ccc(S(=O)(=O)N(C)C[C@@H]2OCCCC[C@H](C)Oc3ccc(NC(=O)Nc4ccc(C(F)(F)F)cc4)cc3C(=O)N([C@@H](C)CO)C[C@@H]2C)cc1 | .
O=C(OCC(=O)N1CCN(c2ccccc2)CC1)c1cccs1 | .
O=C(Nc1ccc(N2CCOCC2)cc1)c1cnccn1 | 81
COc1ccc(OCCOC(=O)c2cccs2)cc1 | .
C[C@H]1CN(C)C(=O)Cc2cc(N)ccc2O[C@@H]1CN(C)S(C)(=O)=O | .
O=C(/C=C/c1ccccc1)Nc1cccc(C(=O)O)c1 | 82
COc1ccccc1NC(=O)N(C)C[C@@H]1OCc2ccccc2-c2ccccc2C(=O)N([C@H](C)CO)C[C@@H]1C | .
COCC(=O)Nc1ccc2c(c1)C(=O)N(C)C[C@@H](OC)[C@H](C)CN[C@H](C)CO2 | .
COc1cccc(C#Cc2ccc([C@H]3[C@@H](C#N)N(C(=O)c4ccccn4)[C@@H]3CO)cc2)c1 | 53[25 µM]
CS(=O)(=O)c1ccc(C(=O)OCC(=O)NC(=O)C2CCCCC2)cc1[N+](=O)[O-] | 85
Cc1nc2cc(CO)ccc2n1C | .
COC(C(=O)Nc1ccc(S(=O)(=O)N2CCCCC2)cc1)c1ccccc1 (configuration not stated) | .
C/C=C/c1ccc(C2[C@H]3CNC[C@@H]2N3S(=O)(=O)c2cccc(OC)c2)cc1 (some centres not stated) | .
Cc1ccc(-c2ccc3c(c2)O[C@@H](CN(C)Cc2cncnc2)[C@@H](C)CN([C@@H](C)CO)S3(=O)=O)cc1 | .
O=C(C[C@H]1C[C@@H]2c3cc(NC(=O)Nc4ccc(C(F)(F)F)cc4)ccc3O[C@@H]2[C@@H](CO)O1)NCc1cccnc1 | .
O=C(CN1CCCC1)N1c2ccccc2Sc2ccccc21 | .
O=C(c1cccnc1)N1CC(=O)N2[C@H](CO)[C@@H](c3ccc(-c4ccccc4F)cc3)[C@H]2C1 | .
O=C(c1ccccc1)N1CC[C@@H]2[C@H](CO)Nc3ccc(C#Cc4cccnc4)cc3[C@@H]21 | .
C/C=C/c1ccc([C@H]2[C@H](CO)N(C(C)=O)[C@H]2CNC(=O)CC2CC2)cc1 | .

Bioassay records as filed in PubChem BioAssay.
